Here are results for 12 compounds from PubChem BioAssay (Tox21).

Several values for one entry are separate records, joined by “and”; a condition that tells them apart may be missing. Identical values can stand only once. Results filed as inconclusive are left out. Some structures have more than one record in an assay (separate samples or runs), and their calls can disagree. Activity calls are given as the source filed them. Unless noted, calls come from the whole dose curve; as a rule, active = well fitted curve in the direction sought with a large enough effect in the repeat runs; inconclusive = weak or mixed curves; inactive = no such curve, though single readings can be large; an effect the other way counts as inactive or inconclusive.

Assay [1] in a line: Human pregnane X receptor (PXR) small molecule agonists, qHTS cell viability counter screen (AID 1346977). Note: nearly all actives have a fitted effect of over 50% in size. In short, it runs like this:
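PXR-Luc HepG2 cells (2,000/well, 5% charcoal-stripped FBS) preincubated 5 hr, then exposed to compounds 24 hr at 37 C. Viability read in the same wells by CellTiter-Fluor fluorescence, reagent added at 23 hr, 1 hr incubation.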
(Quantitative high-throughput screening tests each substance at several concentrations.)

A short description of assay [2]: Caspase-3/7 induction in HepG2 cells by small molecules, qHTS assay (AID 1346978). Note: nearly all actives have a fitted effect of over 15% in size. Summed up: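 Wild-type HepG2 cells, 2,000/well, settled 5 hr at 37 C and 5% CO2, then compound-treated for 17 hr; caspase-3/7 activity read by luminescent Caspase-Glo 3/7 after 30 min at room temperature.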
Assay [3] is described as follows: Caspase-3/7 induction in CHO-K1 cells by small molecules, qHTS cell viability counter screen (AID 1346979). Note: nearly all actives have a fitted effect of over 35% in size. Summed up:
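Wild-type CHO-K1 cells (1,500/well) treated with compound after 5 h plating; after 16 h at 37C, viability read as CellTiter-Fluor fluorescence following 1 h reagent incubation, in the same wells as the caspase read.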

Assay [4] can be described thus: Caspase-3/7 induction in CHO-K1 cells by small molecules, qHTS assay (AID 1346980). Note: nearly all actives have a fitted effect of over 15% in size. Summed up:
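Wild-type CHO-K1 cells exposed to compounds for 17hr at 37 C, 5% CO2. Caspase-3/7 activity then measured by Caspase-Glo 3/7 luminescence after 30min at room temperature.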

The nature of assay [5]: Caspase-3/7 induction in HepG2 cells by small molecules, qHTS cell viability counter screen (AID 1346981). Note: series mostly up to about 92 µM; nearly all actives have a fitted effect of over 30% in size. In short, it runs like this: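 In this quantitative HTS counter screen, compounds delivered in DMSO were left on unmodified HepG2 cells for 16 hr at 37 C. Viability was then determined fluorometrically with CellTiter-Fluor, in parallel with caspase-3/7 induction in the same wells.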

In assay [6] the target is Nuclear receptor subfamily 1 group I member 2 (Homo sapiens) (UniProt O75469). The assay is described as follows: Human pregnane X receptor (PXR) small molecule agonists, qHTS assay (AID 1346982). Note: nearly all actives have a fitted effect of over 35% in size. Note: potency is the fitted concentration of half-maximal effect. In short, it runs like this:
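Reporter HepG2 cells expressing PXR-Luc are cultured in charcoal-stripped FBS (5%), treated with compounds for 24 hr at 37 C, and assayed by ONE-Glo luminescence after 30 min at room temperature.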

The target of assay [7] is Acetylcholinesterase (Homo sapiens) (UniProt P22303). In words: Acetylcholinesterase (AChE) small molecule antagonists: colormetric cell-based qHTS assay (AID 1347395; calls by dose curve; note: nearly all actives have a fitted effect of over 30% in size; note: potency is the fitted concentration of half-maximal effect). In short, it runs like this:
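SH-SY5Y cells attached overnight, exposed to compound 30 min at 37 C, then given DTNB/acetylthiocholine; after 90 min at 37 C, colorimetric thiocholine read gives cellular AChE activity.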

Assay [8] shares this target. The assay is described as follows: Acetylcholinesterase (AChE) small molecule antagonists: enzyme-based qHTS assay (AID 1347397; calls by dose curve; note: nearly all actives have a fitted effect of over 55% in size; note: potency is the fitted concentration of half-maximal effect). The conditions noted are these: Potency: AChE enzyme activity inhibition. In short, it runs like this: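 In this quantitative HTS, compounds from the Tox21 10K collection were preincubated 30 min at ambient temperature with recombinant human AChE dispensed at 50 mU/mL. Hydrolysis of acetylthiocholine was then followed for 10 min by DTNB colour development.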

Assay [9] has the same target. In words: Acetylcholinesterase (AChE) small molecule antagonists: fluorescence cell-based qHTS assay (AID 1347398; calls by dose curve; note: nearly all actives have a fitted effect of over 50% in size; note: potency is the fitted concentration of half-maximal effect). The conditions noted are these: Potency: AChE activity. In short, it runs like this:
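Cells (SH-SY5Y) attached overnight, were dosed with compound or DMSO vehicle for 30 min at 37 C, and then incubated 40 min at room temperature with acetylthiocholine and Thiolite Green; green fluorescence indexed AChE activity.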

For assay [10] the target is unchanged. In words: Acetylcholinesterase (AChE) small molecule antagonists: enzyme-based qHTS assay with human liver microsomes (AID 1347399; calls by dose curve; note: nearly all actives have a fitted effect of over 60% in size; note: potency is the fitted concentration of half-maximal effect). The conditions noted are these: Potency: qHTS inhibition. In short, it runs like this:
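Recombinant human AChE (50 mU/mL in the enzyme mix) and human liver microsomes (0.25 mg/mL final) were preincubated with compound and NADPH (0.25 mg/mL final) for 30 min at 37 C. Acetylthiocholine/DTNB was then added; thiocholine was read colorimetrically after 10 min at room temperature.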

The target of assay [11] is Cytochrome P450 2D6 (Homo sapiens) (UniProt P10635). The assay is described as follows: Cytochrome P450 Family 2 Subfamily D Member 6 (CYP2D6) small molecule antagonists: luciferase reporter qHTS assay (AID 1671196). Note: nearly all actives have a fitted effect of over 50% in size. Note: potency is the fitted concentration of half-maximal effect. Summed up:
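Test chemicals meet CYP2D6 plus proluciferin substrate (10 min, RT); NADPH regenerating solution then drives turnover for 1 h. Detection reagent halts the reaction; luminescence measured after 20 min.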
On the technique in general: In a reporter assay the amount or activity of a reporter protein is the signal.

Assay [12] deals with Cytochrome P450 2C19 (Homo sapiens) (UniProt P33261). In words: Cytochrome P450 Family 2 Subfamily C Member 19 (CYP2C19) small molecule antagonists: luciferase reporter qHTS assay (AID 1671197). Note: nearly all actives have a fitted effect of over 65% in size. Note: potency is the fitted concentration of half-maximal effect. Summed up:
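Luminescent readout of CYP2C19 activity: luciferin product detected 20 min after adding detection reagent. Before that, compound and enzyme-substrate mix preincubated 10 min at room temperature; NADPH-regenerating system started a 1 h, 37C reaction. Ketoconazole as positive control.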

The target of assay [13] is Cytochrome P450 2C9 (Homo sapiens) (UniProt P11712). In words: Cytochrome P450 Family 2 Subfamily C Member 9 (CYP2C9) small molecule antagonists: luciferase reporter qHTS assay (AID 1671198). Note: nearly all actives have a fitted effect of over 50% in size. Note: potency is the fitted concentration of half-maximal effect. In short, it runs like this: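 P450-Glo proluciferin substrate with CYP2C9 enzyme; 10 min RT preincubation, then NADPH regeneration 1 h at 37C; luciferin detection reagent 20 min RT, luminescence in relative luminescence units.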

The target of assay [14] is Cytochrome P450 1A2 (Homo sapiens) (UniProt P05177). In words: Cytochrome P450 Family 1 Subfamily A Member 2 (CYP1A2) small molecule antagonists: luciferase reporter qHTS assay (AID 1671199). Note: nearly all actives have a fitted effect of over 50% in size. Note: potency is the fitted concentration of half-maximal effect. In short, it runs like this: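 Steps: enzyme-substrate mix dispensed; test compounds and furafylline control pinned in; 10 min room temperature; NADPH regeneration solution added, 1 h; reaction stopped with luciferin detection reagent; luminescence read after 20 min.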

Assay [15] deals with Voltage-gated inwardly rectifying potassium channel KCNH2 (Homo sapiens) (UniProt Q12809). The assay is described as follows: Human Ether-a-go-go-Related Gene (hERG) channel small molecule antagonists: fluorescence cell-based qHTS assay (AID 1671200). In short, it runs like this: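 hERG-U2OS cells plated overnight at 37 C, loaded with FluxOR II dye 1 h at RT in dark; after 10 min, thallium stimulus added. Fluorescence (480/540 nm) read kinetically for 2 min at 1 s intervals.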
For orientation: hERG is a cardiac potassium channel; its block is linked to QT prolongation.

Assay [16] addresses Cytochrome P450 3A4 (Homo sapiens) (UniProt P08684). In words: Cytochrome P450 Family 3 Subfamily A Member 4 (CYP3A4) small molecule antagonists: luciferase reporter qHTS assay (AID 1671201). Note: nearly all actives have a fitted effect of over 50% in size. Note: potency is the fitted concentration of half-maximal effect. Summed up:
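P450-Glo CYP3A4 luminescent assay: compounds preincubated 10 min at room temperature with enzyme and proluciferin substrate, NADPH regeneration added, 1 h room-temperature reaction, stopped with luciferin detection reagent; luminescence read after 20 min. Ketoconazole positive control.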

Acetylcholinesterase (Homo sapiens), sequence (P22303 whole entry, looked up): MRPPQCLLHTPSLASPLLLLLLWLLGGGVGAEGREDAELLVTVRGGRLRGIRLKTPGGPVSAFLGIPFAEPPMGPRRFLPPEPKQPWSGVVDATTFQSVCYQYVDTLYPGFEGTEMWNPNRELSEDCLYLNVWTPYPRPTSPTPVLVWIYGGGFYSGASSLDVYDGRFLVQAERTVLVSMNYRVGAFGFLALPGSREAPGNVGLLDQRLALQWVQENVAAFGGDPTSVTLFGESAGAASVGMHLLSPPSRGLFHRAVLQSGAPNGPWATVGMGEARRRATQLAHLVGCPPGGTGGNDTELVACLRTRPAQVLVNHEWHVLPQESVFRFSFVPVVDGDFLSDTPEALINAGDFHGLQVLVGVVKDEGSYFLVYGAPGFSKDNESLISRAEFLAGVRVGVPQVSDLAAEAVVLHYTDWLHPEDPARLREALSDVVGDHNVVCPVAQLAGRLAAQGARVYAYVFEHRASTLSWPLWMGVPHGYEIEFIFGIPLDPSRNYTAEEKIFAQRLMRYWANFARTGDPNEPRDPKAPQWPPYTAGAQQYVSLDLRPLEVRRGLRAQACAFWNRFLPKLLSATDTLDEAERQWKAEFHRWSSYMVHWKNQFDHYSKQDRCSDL
Voltage-gated inwardly rectifying potassium channel KCNH2 (Homo sapiens), sequence (Q12809 whole entry, looked up): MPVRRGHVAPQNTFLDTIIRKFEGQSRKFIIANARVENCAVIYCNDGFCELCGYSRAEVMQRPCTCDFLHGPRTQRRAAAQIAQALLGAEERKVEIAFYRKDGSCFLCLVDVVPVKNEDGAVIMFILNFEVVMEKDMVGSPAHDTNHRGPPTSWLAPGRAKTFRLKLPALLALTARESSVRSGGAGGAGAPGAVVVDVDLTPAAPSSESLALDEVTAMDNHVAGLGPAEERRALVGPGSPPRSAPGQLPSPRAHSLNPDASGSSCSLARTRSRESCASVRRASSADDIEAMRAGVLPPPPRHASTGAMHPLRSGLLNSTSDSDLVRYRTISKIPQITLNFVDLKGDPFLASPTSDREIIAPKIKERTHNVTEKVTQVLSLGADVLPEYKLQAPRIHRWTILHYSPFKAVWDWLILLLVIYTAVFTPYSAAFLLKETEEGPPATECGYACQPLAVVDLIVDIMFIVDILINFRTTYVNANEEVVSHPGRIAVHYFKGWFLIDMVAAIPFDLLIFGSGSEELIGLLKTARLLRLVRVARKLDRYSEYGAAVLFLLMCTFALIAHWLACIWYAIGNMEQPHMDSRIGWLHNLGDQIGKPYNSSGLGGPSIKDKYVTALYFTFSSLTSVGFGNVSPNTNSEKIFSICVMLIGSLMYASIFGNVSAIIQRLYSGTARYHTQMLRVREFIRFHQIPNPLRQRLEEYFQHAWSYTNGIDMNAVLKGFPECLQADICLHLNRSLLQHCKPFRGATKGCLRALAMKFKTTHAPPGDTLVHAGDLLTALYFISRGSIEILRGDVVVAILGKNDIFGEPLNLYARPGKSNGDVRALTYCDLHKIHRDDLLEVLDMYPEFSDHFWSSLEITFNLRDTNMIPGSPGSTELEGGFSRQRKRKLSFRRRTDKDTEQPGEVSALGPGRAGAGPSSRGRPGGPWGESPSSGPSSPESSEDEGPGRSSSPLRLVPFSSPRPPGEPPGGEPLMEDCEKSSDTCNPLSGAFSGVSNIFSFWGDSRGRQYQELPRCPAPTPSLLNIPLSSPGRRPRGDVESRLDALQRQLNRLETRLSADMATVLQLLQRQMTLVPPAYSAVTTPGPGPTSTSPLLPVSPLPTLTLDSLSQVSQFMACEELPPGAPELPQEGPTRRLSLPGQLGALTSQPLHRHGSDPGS
Cytochrome P450 3A4 (Homo sapiens), sequence (P08684 whole entry, looked up): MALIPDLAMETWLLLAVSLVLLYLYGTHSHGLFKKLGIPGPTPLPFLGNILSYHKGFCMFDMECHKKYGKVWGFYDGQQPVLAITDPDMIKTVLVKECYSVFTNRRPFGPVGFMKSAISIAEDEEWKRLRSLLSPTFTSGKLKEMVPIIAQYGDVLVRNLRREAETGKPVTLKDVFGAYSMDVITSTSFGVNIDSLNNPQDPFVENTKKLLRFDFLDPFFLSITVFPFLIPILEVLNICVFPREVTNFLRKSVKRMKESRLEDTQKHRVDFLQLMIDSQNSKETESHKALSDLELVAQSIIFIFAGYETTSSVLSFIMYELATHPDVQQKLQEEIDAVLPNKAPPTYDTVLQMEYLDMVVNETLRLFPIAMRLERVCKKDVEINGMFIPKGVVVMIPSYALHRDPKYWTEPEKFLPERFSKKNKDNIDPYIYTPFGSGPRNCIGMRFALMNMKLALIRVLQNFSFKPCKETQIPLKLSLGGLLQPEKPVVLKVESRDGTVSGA
Cytochrome P450 2C19 (Homo sapiens), sequence (P33261 whole entry, looked up): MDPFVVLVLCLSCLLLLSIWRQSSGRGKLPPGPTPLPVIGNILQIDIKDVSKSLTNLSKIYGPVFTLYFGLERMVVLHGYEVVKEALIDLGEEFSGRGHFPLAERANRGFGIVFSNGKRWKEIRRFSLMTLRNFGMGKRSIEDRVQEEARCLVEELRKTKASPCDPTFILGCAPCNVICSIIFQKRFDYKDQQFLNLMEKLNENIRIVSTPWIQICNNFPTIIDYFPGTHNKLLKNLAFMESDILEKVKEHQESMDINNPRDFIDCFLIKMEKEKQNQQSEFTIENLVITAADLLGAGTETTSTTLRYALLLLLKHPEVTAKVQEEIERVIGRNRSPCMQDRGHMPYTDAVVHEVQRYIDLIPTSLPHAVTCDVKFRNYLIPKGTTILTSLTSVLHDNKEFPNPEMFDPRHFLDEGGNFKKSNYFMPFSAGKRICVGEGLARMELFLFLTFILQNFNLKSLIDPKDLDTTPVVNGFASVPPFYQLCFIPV
Cytochrome P450 2C9 (Homo sapiens), sequence (P11712 whole entry, looked up): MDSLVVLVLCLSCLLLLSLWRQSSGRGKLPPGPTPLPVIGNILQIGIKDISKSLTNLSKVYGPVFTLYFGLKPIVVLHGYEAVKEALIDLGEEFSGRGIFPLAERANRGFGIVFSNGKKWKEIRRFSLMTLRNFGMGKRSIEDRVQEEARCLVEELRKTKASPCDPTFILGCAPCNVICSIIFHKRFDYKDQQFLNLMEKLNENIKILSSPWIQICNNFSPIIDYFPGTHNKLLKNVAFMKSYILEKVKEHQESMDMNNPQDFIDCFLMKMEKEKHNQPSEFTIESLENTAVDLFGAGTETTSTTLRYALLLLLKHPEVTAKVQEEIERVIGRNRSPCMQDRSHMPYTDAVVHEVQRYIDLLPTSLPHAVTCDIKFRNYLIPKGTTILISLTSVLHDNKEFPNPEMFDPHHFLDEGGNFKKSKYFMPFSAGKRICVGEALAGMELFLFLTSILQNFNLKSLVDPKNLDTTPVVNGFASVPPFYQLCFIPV
Cytochrome P450 1A2 (Homo sapiens), sequence (P05177 whole entry, looked up): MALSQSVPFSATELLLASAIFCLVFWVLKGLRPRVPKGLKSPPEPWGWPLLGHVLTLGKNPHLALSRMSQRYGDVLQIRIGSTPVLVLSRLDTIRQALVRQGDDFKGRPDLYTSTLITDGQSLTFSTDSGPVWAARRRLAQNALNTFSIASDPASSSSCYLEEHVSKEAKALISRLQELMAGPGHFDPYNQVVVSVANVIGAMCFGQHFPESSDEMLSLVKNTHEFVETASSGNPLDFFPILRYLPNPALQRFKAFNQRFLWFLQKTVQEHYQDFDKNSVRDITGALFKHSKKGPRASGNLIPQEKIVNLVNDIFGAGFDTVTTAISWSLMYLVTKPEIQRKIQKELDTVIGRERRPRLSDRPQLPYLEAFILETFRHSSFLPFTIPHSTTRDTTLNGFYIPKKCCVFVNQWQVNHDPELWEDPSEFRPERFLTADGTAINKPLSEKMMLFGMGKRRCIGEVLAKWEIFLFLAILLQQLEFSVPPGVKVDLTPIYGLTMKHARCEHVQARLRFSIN
Cytochrome P450 2D6 (Homo sapiens), sequence (P10635 whole entry, looked up): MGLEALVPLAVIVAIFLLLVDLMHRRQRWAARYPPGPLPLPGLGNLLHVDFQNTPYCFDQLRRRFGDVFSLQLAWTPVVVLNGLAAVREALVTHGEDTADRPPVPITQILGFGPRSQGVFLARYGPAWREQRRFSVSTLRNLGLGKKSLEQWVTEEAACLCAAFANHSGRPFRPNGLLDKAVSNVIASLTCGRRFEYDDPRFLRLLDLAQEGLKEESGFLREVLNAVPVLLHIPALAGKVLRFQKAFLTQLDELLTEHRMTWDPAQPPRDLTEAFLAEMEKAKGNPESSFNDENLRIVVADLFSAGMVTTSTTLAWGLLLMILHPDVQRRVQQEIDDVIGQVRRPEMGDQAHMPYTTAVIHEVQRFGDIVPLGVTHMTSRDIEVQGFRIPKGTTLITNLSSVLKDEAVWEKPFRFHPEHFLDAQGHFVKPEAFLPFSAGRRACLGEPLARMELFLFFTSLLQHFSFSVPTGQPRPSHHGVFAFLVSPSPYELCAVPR
Nuclear receptor subfamily 1 group I member 2 (Homo sapiens), sequence (O75469 whole entry, looked up): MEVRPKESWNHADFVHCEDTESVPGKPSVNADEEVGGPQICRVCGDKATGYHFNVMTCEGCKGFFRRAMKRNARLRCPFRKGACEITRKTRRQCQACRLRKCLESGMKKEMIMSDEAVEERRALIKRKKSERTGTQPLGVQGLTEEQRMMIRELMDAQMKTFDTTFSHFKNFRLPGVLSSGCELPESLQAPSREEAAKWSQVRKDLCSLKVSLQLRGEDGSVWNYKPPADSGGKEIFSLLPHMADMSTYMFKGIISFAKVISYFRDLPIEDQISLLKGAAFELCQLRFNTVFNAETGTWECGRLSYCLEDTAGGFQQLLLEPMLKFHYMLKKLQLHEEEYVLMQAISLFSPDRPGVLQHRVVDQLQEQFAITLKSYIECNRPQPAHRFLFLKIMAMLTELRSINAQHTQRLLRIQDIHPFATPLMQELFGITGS

As for `Nc1ccc2ccccc2c1`, the Potency entry in [1], in assay [2], in assay [3], in assay [4], in [5] and in [7] was “inactive” each time. In addition, the Potency result in [8], in [9], in assay [10] and in assay [15] was “inactive” each time. Further, the Potency was 46.9 µM (active) and 43.3 µM (active) in [6]; 24.3 µM (active) and 15.9 µM (active) in assay [11]; 9.69 µM (active) and 31.7 µM (active) in assay [12]; 27.3 µM (active) and 31.7 µM (active) in assay [13]; 1.72 µM (active) and 2 µM (active) in [14]; 19.3 µM (active) and 17.8 µM (active) in assay [16].

With `COc1ccc(C=O)cc1OC`, the Potency result in assay [1], in assay [2], in assay [3], in [4], in [5] and in assay [6] was “inactive” each time. For the same compound, the Potency result in assay [7], in assay [8], in [9], in [10], in [11] and in assay [13] was “inactive” throughout. Besides, the Potency entry in assay [15] and in assay [16] was “inactive” each time. For the same compound, the Potency in assay [12] was 9.04 µM (active) and 71 µM (active); in assay [14], 32.1 µM (active) and 31.7 µM (active).

Regarding `ClCC(Cl)CCl`, the Potency entry in assay [1], in assay [2], in assay [3], in [4], in [5] and in [6] was “inactive” each time. Further, the Potency entry in assay [7], in [8], in assay [9], in assay [10], in assay [12] and in [13] was “inactive” each time. The Potency result in [15] and in assay [16] was “inactive” throughout. Besides, the Potency in assay [11] is 28.5 µM (active) and inactive; in assay [14] it was 44.8 µM (active).

In the case of `CCOS(=O)(=O)OCC`, the Potency result in assay [1], in [2], in assay [3], in assay [4], in [5] and in assay [6] was “inactive” each time. Besides, the Potency result in assay [8], in assay [9], in [10], in assay [11], in assay [15] and in [16] was “inactive” each time. The Potency in [7] was 5.03 µM (active) and inactive; in [12], 79.8 µM (active) and inactive; in assay [13] it was 71.1 µM (active) and inactive; in [14], 35.6 µM (active) and inactive.

Turning to `CC(C)Nc1nc(Cl)nc(NC(C)C)n1`, the Potency entry in assay [1], in [2], in assay [3], in assay [4], in [5] and in assay [10] was “inactive” throughout. The Potency result in [11], in [13], in assay [15] and in [16] was “inactive” in each case. Moreover, the Potency in assay [6] is 54.4 µM (active) and 24.3 µM (active); in [7] it was “inactive and 31.7 µM (active)”; in [8], “inactive and 71 µM (active)”; in assay [9], “inactive and 31.7 µM (active)”; in assay [12], “inactive and 35.6 µM (active)”; in assay [14], 10 µM (active) and 20 µM (active).

For `CCCCOCC1CO1` (stereo not given), the Potency entry in [1], in assay [2], in assay [3], in assay [4], in [5] and in assay [6] was “inactive” each time. Also, the Potency entry in assay [7], in assay [11], in assay [12], in [13], in [14] and in [15] was “inactive” throughout. In assay [16], the Potency result is “inactive”. In addition, the Potency in assay [8] was 10.1 µM (active) and inactive; in assay [9], 899 nM (active) and inactive; in assay [10] it was 63.7 µM (active) and inactive.

With `C[N+](C)(C)C`, the Potency entry in assay [1], in assay [2], in assay [3], in assay [4], in [5] and in assay [6] was “inactive” in each case. In addition, the Potency result in assay [7], in assay [8], in assay [9], in [10], in [11] and in [12] was “inactive” each time. Moreover, the Potency result in assay [13], in assay [14] and in assay [16] was “inactive” each time.

In the case of `C[N+](C)(C)CC(=O)[O-]`, the Potency result in assay [1], in assay [2], in assay [3], in assay [4], in assay [5] and in assay [6] was “inactive” throughout. Also, the Potency result in assay [7], in [8], in assay [9], in assay [10], in assay [11] and in assay [12] was “inactive” throughout. Moreover, the Potency entry in assay [13], in [14], in [15] and in assay [16] was “inactive” each time.

Take `Cc1ccc([N+](=O)[O-])cc1`: the Potency result in [1], in assay [2], in assay [3], in assay [4], in assay [5] and in [6] was “inactive” each time. Moreover, the Potency result in assay [7], in [8], in [9], in [10], in [11] and in assay [12] was “inactive” throughout. In addition, the Potency result in [13], in assay [14], in [15] and in assay [16] was “inactive” throughout.

For `CC(C)(C#N)N=NC(C)(C)C#N`, the Potency result in assay [1], in assay [2], in [3], in assay [4], in assay [5] and in assay [6] was “inactive” in each case. The Potency entry in assay [7], in assay [8], in assay [9], in assay [10], in [11] and in assay [12] was “inactive” each time. Further, the Potency entry in assay [13], in [14], in assay [15] and in assay [16] was “inactive” throughout.

In the case of `N#CC(c1ccccc1)c1ccccc1`, the Potency entry in assay [1], in [2], in [3], in assay [4], in assay [5] and in assay [6] was “inactive” each time. Also, the Potency result in assay [7], in [8], in assay [9], in assay [10], in assay [11] and in [15] was “inactive” each time. In addition, the Potency entry in [16] is “inactive”. Moreover, the Potency in assay [12] was 4.48 µM (active) and 5.03 µM (active); in [13] it was 22.4 µM (active) and 35.6 µM (active).

For the compound `c1ccc(C2CO2)cc1` (stereo not given), the Potency entry in [1], in [2], in assay [3], in assay [4], in assay [5] and in assay [6] was “inactive” in each case. For the same compound, the Potency result in [7], in [8], in [9], in assay [10], in [11] and in [14] was “inactive” each time. For the same compound, the Potency result in [15] and in assay [16] was “inactive” each time. Also, the Potency result is “inactive and 35.6 µM (active)” in [12]; “inactive and 71 µM (active)” in assay [13].
